The values below come from PubChem BioAssay (NCI).

This is part of a sample that, as a whole, favours compounds with a hit. Of some 83,000 tested, about 20% had one in any assay.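 Interpretation: 100, growth as untreated; towards 0, rising growth inhibition; 0, no net growth; 0 to -100, cell death. Compounds scoring below 10 were considered active.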 A number with no mark means an inactive call. Activity calls are given as the source filed them.

Test systems include SR leukemia; RPMI-8226 leukemia; OVCAR-8 ovarian; OVCAR-5 ovarian; OVCAR-4 ovarian; SK-OV-3 ovarian; IGROV1 ovarian; OVCAR-3 ovarian; HS 578T breast; NCI/ADR-RES ovarian; T-47D breast; BT-549 breast; MDA-MB-435 melanoma; MCF7 breast; HCT-116 colon; HCC-2998 colon; KM12 colon; SW-620 colon.
Common to all, as to assay: NCI-60 one-dose screen, 48 h (100 = growth as untreated, 0 = no growth, -100 = all killed)
Settings in all cases: 10 µM unless noted

Consider `NS(=O)(=O)c1ccc(CCN2C(=O)C=CC2=O)cc1`, for which the growth with SR leukemia was 91.6%; in the experiment with RPMI-8226 leukemia, 102%; in the experiment with OVCAR-8 ovarian, 104%; in the experiment with OVCAR-5 ovarian, 106%; in the experiment on OVCAR-4 ovarian it was 97.7%; in the experiment on SK-OV-3 ovarian, 110%. The growth in the experiment on IGROV1 ovarian is 104%; with OVCAR-3 ovarian it was 106%; in the experiment with HS 578T breast, 108%; with NCI/ADR-RES ovarian, 99.6%; with T-47D breast it was 99.5%; with BT-549 breast, 111%. Besides, the growth is 108% in the experiment with MDA-MB-435 melanoma; 94.4% with MCF7 breast; 99.7% in the experiment with HCT-116 colon; 95.2% with HCC-2998 colon; 104% in the experiment on KM12 colon.
Consider `O=C(Cc1ccccc1)NNc1nc(Cl)nc(N2CCN(C(c3ccccc3)c3ccccc3)CC2)n1`, for which the growth in the experiment with SR leukemia was 10.7%; in the experiment on RPMI-8226 leukemia it was 101%; in the experiment with OVCAR-8 ovarian it was 91.8%; with OVCAR-5 ovarian it was 94.8%; with OVCAR-4 ovarian, 106%; with SK-OV-3 ovarian, 105%. Moreover, the growth is 64.5% in the experiment with IGROV1 ovarian; 101% in the experiment with OVCAR-3 ovarian; 98.9% with HS 578T breast; 102% in the experiment with NCI/ADR-RES ovarian; 84.4% in the experiment with T-47D breast; 99.3% with BT-549 breast. The growth with MDA-MB-435 melanoma was 100%; in the experiment on MCF7 breast it was 92.3%; in the experiment on HCT-116 colon, 80%; in the experiment with HCC-2998 colon it was 73.6%; with KM12 colon it was 97.5%.
On to `O=C1c2ccc3c4c(ccc(c24)C(=O)N1CCCNCc1ccccc1Cl)C(=O)N(CCCNCc1ccccc1Cl)C3=O`, for which the growth was -34.4% (active) with SR leukemia; -28.9% (active) with RPMI-8226 leukemia; -38.3% (active) in the experiment on OVCAR-8 ovarian; -39.2% (active) with OVCAR-5 ovarian; -96.6% (active) in the experiment with OVCAR-4 ovarian; 28.3% in the experiment with SK-OV-3 ovarian. The growth in the experiment with IGROV1 ovarian was -34.1% (active); in the experiment with OVCAR-3 ovarian it was -64.4% (active); in the experiment on HS 578T breast it was -22.9% (active); in the experiment with NCI/ADR-RES ovarian, -12.3% (active); in the experiment with T-47D breast it was -25.5% (active); in the experiment with BT-549 breast, -69% (active). Besides, the growth with MDA-MB-435 melanoma is -43.7% (active); with MCF7 breast, -78.2% (active); with HCT-116 colon it was -6.85% (active); with HCC-2998 colon, -85.5% (active); in the experiment on KM12 colon, -72.5% (active).
As for `O=C1c2ccccc2C(=O)c2c([N+](=O)[O-])ccc(Cl)c21`, the growth in the experiment with SR leukemia is 54%; with RPMI-8226 leukemia, 81.8%; in the experiment with OVCAR-8 ovarian, 75.2%; with OVCAR-5 ovarian, 135%; in the experiment with OVCAR-4 ovarian, 62.2%; in the experiment on SK-OV-3 ovarian it was 112%. Besides, the growth in the experiment on IGROV1 ovarian was 71.5%; with OVCAR-3 ovarian it was 57.1%; in the experiment with HS 578T breast it was 98.8%; in the experiment with NCI/ADR-RES ovarian, 92.4%; in the experiment on T-47D breast, 46.7%; in the experiment with BT-549 breast, 88.5%. For the same compound, the growth is 28.9% with SW-620 colon; 71.7% in the experiment with MCF7 breast; 63.6% in the experiment on HCT-116 colon; 104% in the experiment with HCC-2998 colon; 79.1% in the experiment with KM12 colon.
For the compound `COc1ccc(N2CCN(c3ccc(NC4=C(Cl)C(=O)c5ncccc5C4=O)cc3)CC2)cc1`, the growth in the experiment with SR leukemia is 12.9%; in the experiment on RPMI-8226 leukemia, 35.5%; in the experiment with OVCAR-8 ovarian, 32.9%; in the experiment with OVCAR-5 ovarian, 84.4%; with OVCAR-4 ovarian it was 28.8%; with SK-OV-3 ovarian it was 75.9%. Besides, the growth in the experiment with IGROV1 ovarian is -49.7% (active); in the experiment with OVCAR-3 ovarian, -3.66% (active); in the experiment with HS 578T breast, 36.3%; in the experiment on NCI/ADR-RES ovarian, 83%; in the experiment with T-47D breast, 33.2%; with BT-549 breast, 47.8%. Besides, the growth in the experiment on MDA-MB-435 melanoma was -4.96% (active); in the experiment on MCF7 breast, 8.91% (active); in the experiment on HCT-116 colon, 15.9%; in the experiment on HCC-2998 colon, 80.8%; in the experiment on KM12 colon, 63.8%.
For `CCCCCC(=O)Oc1ccc(/C(=C(/C)Cc2ccc(OC)cc2)c2ccc(OCCCN(C)C)cc2)cc1`, the growth in the experiment with SR leukemia is 10.9%; with RPMI-8226 leukemia, 82.7%; in the experiment on OVCAR-8 ovarian, 96.2%; with OVCAR-5 ovarian, 96.4%; in the experiment on OVCAR-4 ovarian, 71.4%; in the experiment with SK-OV-3 ovarian it was 81.5%. Further, the growth is 63.9% with IGROV1 ovarian; 86.5% with OVCAR-3 ovarian; 59.9% in the experiment with HS 578T breast; 88.2% in the experiment with NCI/ADR-RES ovarian; 51.2% with T-47D breast; 88.8% with BT-549 breast. The growth in the experiment with MDA-MB-435 melanoma was 53.2%; in the experiment with MCF7 breast, 20.1%; in the experiment on HCT-116 colon, 56.5%; in the experiment with HCC-2998 colon it was 69.3%; in the experiment with KM12 colon, 73.6%.
As for `O=C(Cn1c[n+](CC(=O)c2ccc(-c3ccccc3)cc2)c2ccccc21)Nc1cccc2cccnc12`, the growth in the experiment on SR leukemia was -17.1% (active); in the experiment with RPMI-8226 leukemia it was -30.2% (active); in the experiment on OVCAR-8 ovarian, 20%; in the experiment with OVCAR-5 ovarian, 62.8%; with OVCAR-4 ovarian it was 10.3%; in the experiment with SK-OV-3 ovarian, 50.5%. In addition, the growth with IGROV1 ovarian was -38.2% (active); with OVCAR-3 ovarian, -1.51% (active); in the experiment with HS 578T breast, 33.5%; in the experiment on NCI/ADR-RES ovarian, 96.7%; in the experiment on T-47D breast, 10.8%; in the experiment with BT-549 breast, -9.9% (active). Further, the growth is 36.1% with SW-620 colon; 12.6% in the experiment with MCF7 breast; 11.9% in the experiment with HCT-116 colon; 6.56% (active) in the experiment on HCC-2998 colon; -31.5% (active) in the experiment on KM12 colon.
In the case of `Cc1ccc(/C=C(/C#N)n2nnc3cccc(F)c32)cc1`, the growth is 9.82% (active) with SR leukemia; -4.51% (active) with RPMI-8226 leukemia; 8.47% (active) with OVCAR-8 ovarian; 0.132% (active) in the experiment with OVCAR-5 ovarian; 23% in the experiment with OVCAR-4 ovarian; 27.8% with SK-OV-3 ovarian. The growth is 17.6% in the experiment with IGROV1 ovarian; -53.2% (active) with OVCAR-3 ovarian; -14.8% (active) in the experiment on HS 578T breast; -33.1% (active) in the experiment with NCI/ADR-RES ovarian; 21.9% in the experiment on T-47D breast; 27.1% with BT-549 breast. Besides, the growth in the experiment on MDA-MB-435 melanoma is -89.5% (active); in the experiment with MCF7 breast, 13.5%; in the experiment with HCT-116 colon it was 2.07% (active); with HCC-2998 colon, -32.1% (active); in the experiment with KM12 colon it was -17.6% (active).
For the compound `O=C(NCCNc1nccc(-c2c(-c3cccc(F)c3)nc3sccn23)n1)c1ccc(Cl)cc1`, the growth with SR leukemia is 46.5%; with RPMI-8226 leukemia it was 62.4%; in the experiment with OVCAR-8 ovarian, 55.1%; with OVCAR-5 ovarian, 88.3%; in the experiment on OVCAR-4 ovarian, 77.9%; in the experiment on SK-OV-3 ovarian, 80.9%. Besides, the growth in the experiment on IGROV1 ovarian was 22.5%; in the experiment on OVCAR-3 ovarian it was 75.7%; in the experiment with HS 578T breast it was 74.8%; in the experiment with NCI/ADR-RES ovarian, 74.3%; in the experiment with T-47D breast, 49%; with BT-549 breast, 75.9%. Besides, the growth is 32.1% in the experiment with MDA-MB-435 melanoma; 27.7% in the experiment with MCF7 breast; 33% in the experiment with HCT-116 colon; 90.1% in the experiment on HCC-2998 colon; 62.8% in the experiment with KM12 colon.
